Screening results deposited in PubChem BioAssay by Broad Institute.
The sample as a whole holds a higher share of hits than the screen did.
U2OS ROS induce = raises reactive oxygen species in U2OS cancer cells; AID 624156; ROS induction (% of piperlongumine), % at 10 µM; U2OS ROS induction, H2DCF-DA fluorescence; actives 2% (n = 46,000); in the data active = ROS induction above about 79%, passing the limit was not always enough
Each line names hits and unclear results; the compound was inactive in the other large screens.

O=C(/C=C/c1ccccc1)Nc1ccc(N2CCN(c3ccc(C(F)(F)F)cn3)CC2)nc1	none
C[C@@H]1CCCCO[C@H](CN(C)C(=O)c2ccccc2)[C@@H](C)CN([C@H](C)CO)C(=O)c2cc(N(C)C)ccc2O1	none
Cc1ccc(S(=O)(=O)Nc2cccc3c2O[C@H](CN(C)Cc2ccc(Oc4ccccc4)cc2)[C@@H](C)CN([C@@H](C)CO)C3=O)cc1	none
C[C@@H]1CN([C@H](C)CO)C(=O)CCCn2nncc2CO[C@@H]1CN(C)Cc1ccc(Cl)c(Cl)c1	none
C[C@H](CO)N1C[C@H](C)[C@H](CN(C)Cc2ccc(Oc3ccccc3)cc2)Oc2c(NS(=O)(=O)c3ccc(F)cc3)cccc2C1=O	none
COc1ccccc1NC(=O)CSc1ncccn1	none
CCOC(=O)c1c(S(=O)(=O)NCc2ccccc2)c(-c2ccccc2)n(-c2ccccc2)c1C	none
C[C@@H]1CCCCO[C@H](CN(C)C(=O)c2ccncc2)[C@@H](C)CN([C@H](C)CO)C(=O)c2cc(NC(=O)NC3CCCCC3)ccc2O1	U2OS ROS induce 122.6
COc1ccc(-c2nc3ccccc3s2)cc1	none
CC(C)NC(=O)N(C)C[C@H]1Oc2ccc(NC(=O)NC3CCCCC3)cc2CC(=O)N([C@@H](C)CO)C[C@H]1C	none
C[C@H](CO)N1C[C@H](C)[C@H](CN(C)S(=O)(=O)c2ccccc2)Oc2ccc(NC(=O)Cc3cn(C)c4ccccc34)cc2CC1=O	none
C[C@H](CO)N1C[C@H](C)[C@@H](CN(C)Cc2ccc(-c3ccccc3)cc2)Oc2c(NS(=O)(=O)c3cccs3)cccc2C1=O	U2OS ROS induce 88.6
COc1ccc(NC(=O)N(C)C[C@@H]2Oc3ccc(NC(=O)Cn4cnnn4)cc3CC(=O)N([C@H](C)CO)C[C@@H]2C)cc1	none
C[C@@H]1CN([C@@H](C)CO)C(=O)c2cc(NC(=O)CCN3CCOCC3)ccc2O[C@H]1CN(C)CC1CCCCC1	none
C[C@H](CO)N1C[C@H](C)[C@@H](CN(C)Cc2ccc(Cl)c(Cl)c2)Oc2ccc(NC(=O)Cc3cn(C)c4ccccc34)cc2C1=O	U2OS ROS induce 152
Cc1onc(-c2ccccc2Cl)c1C(=O)NC(=S)NCc1ccco1	none
COc1ccc(CN(C)C[C@H]2Oc3ccc(NC(=O)Cc4cn(C)c5ccccc45)cc3C(=O)N([C@H](C)CO)C[C@@H]2C)cc1	U2OS ROS induce 185
CCOC(=O)C1=CN(c2ccc(C)cc2)C=C(C(=O)OCC)C1c1cccs1	U2OS ROS induce 111.7
C[C@@H]1CN([C@H](C)CO)C(=O)c2cc(NS(=O)(=O)c3ccccc3)ccc2O[C@@H]1CN(C)S(=O)(=O)c1ccccc1	none
CS(=O)(=O)N(CC(=O)Nc1ccc(Cl)c(Cl)c1)c1ccc(Br)cc1	none
CS(=O)(=O)N(CC(=O)Nc1ccccc1C(F)(F)F)c1cccc(F)c1	none
Cc1ccc(S(=O)(=O)N(C)C[C@@H]2Oc3c(NS(=O)(=O)c4cccs4)cccc3C(=O)N([C@@H](C)CO)C[C@@H]2C)cc1	none
COc1ccc(C(=O)Nc2ccccc2C(=O)N2CCN(CCO)CC2)cc1	none
COC(=O)c1cc(NC(=O)c2cccc(Cl)c2)cc(C(=O)OC)c1	none
CCc1ccc2c(c1)=C(c1[nH]c(=S)[nH]c1O)C(=O)N=2	U2OS ROS induce 124.3
O=C(Cn1nc(-c2cccc([N+](=O)[O-])c2)c2ccccc2c1=O)Nc1cccc(Cl)c1	none
COc1ccc(CN(C)C[C@H]2Oc3ccc(NC(=O)Nc4ccc(OC)cc4)cc3CC(=O)N([C@@H](C)CO)C[C@@H]2C)cc1	none
CC(C)NC(=O)Nc1ccc2c(c1)C(=O)N([C@H](C)CO)C[C@H](C)[C@@H](CN(C)C)OCCCC[C@@H](C)O2	none
Cc1noc(C)c1S(=O)(=O)Nc1cccc2c1O[C@@H](CN(C)Cc1ccc(Oc3ccccc3)cc1)[C@@H](C)CN([C@H](C)CO)C2=O	none
C[C@@H]1CN([C@@H](C)CO)C(=O)Cc2cc(NC(=O)Cc3ccccc3)ccc2O[C@@H]1CN(C)CC1CCCCC1	none
CC1(C)O[C@@H]2[C@H](O1)[C@@H](CO)O[C@H]2n1cnc2c(N)ncnc21	U2OS ROS induce 85
C=C1C(=O)O[C@@H]2[C@H]3C(CO[C@@H]4O[C@H](CO)[C@@H](O)[C@H](O)[C@H]4O)=CC(=O)C3=C(C)CC[C@@H]12	none
Cc1ccc(S(=O)(=O)N(C)C[C@H]2Oc3c(NC(=O)Nc4c(C)noc4C)cccc3C(=O)N([C@@H](C)CO)C[C@H]2C)cc1	none
O=C(Nc1ccccc1N1CCOCC1)c1ccccc1	none
C[C@@H]1CN([C@H](C)CO)C(=O)Cc2cc(NC(=O)Cc3ccccc3)ccc2O[C@@H]1CN(C)CC1CCCCC1	none
C[C@H]1CN([C@@H](C)CO)C(=O)c2cc(NC(=O)Nc3ccccc3)ccc2O[C@H]1CN(C)C(=O)NC1CCCCC1	none
C=CCNC(=O)[C@@H]1[C@H]2C(=O)O[C@H](c3ccccc3)[C@H](c3ccccc3)N2[C@H](c2ccccc2OCCO)[C@@]12C(=O)Nc1ccccc12	none
C/C=C/[C@@H](CCn1cc([C@H](O)c2ccccc2)nn1)[Si](C)(C)c1ccc(OC)cc1	none
C[C@@H]1CN([C@@H](C)CO)C(=O)c2cccc(NC(=O)Nc3ccccc3)c2O[C@H]1CN(C)S(C)(=O)=O	U2OS ROS induce 91.5
Cc1ccc(-c2nc3c(cnn3-c3ccccc3)c(=O)n2-c2cccc(C)c2)cc1	U2OS ROS induce 187
C[C@H]1CN([C@@H](C)CO)C(=O)c2cc(NS(C)(=O)=O)ccc2O[C@H]1CN(C)S(=O)(=O)c1ccccc1	none
C=C1C(=O)O[C@H]2CC(C)C3CC[C@@]4(C)O[C@@]34CC12 (stereo partly specified)	none
C[C@@H]1CN([C@H](C)CO)C(=O)c2cccc(NC(=O)Nc3ccc(C(F)(F)F)cc3)c2O[C@H]1CN(C)Cc1ccncc1	none
C[C@@H]1CCCCO[C@@H](CN(C)C(=O)Nc2ccc(C(F)(F)F)cc2)[C@@H](C)CN([C@H](C)CO)C(=O)c2cc(NS(=O)(=O)c3ccc(F)cc3)ccc2O1	U2OS ROS induce 81.9
C[C@@H]1CN([C@@H](C)CO)C(=O)c2cccc(NC(=O)c3ccncc3)c2O[C@@H]1CN(C)S(=O)(=O)c1cccs1	none
C=CCn1c2ccccc2c2nnc(SC(CC)C(=O)Nc3nnc(C(F)(F)F)s3)nc21 (stereo unspecified)	none
COc1ccc(/C=C2\SC(=S)N(CCCC(=O)O)C2=O)cc1OC	U2OS ROS induce 137.6
CC1(C)C=Cc2c(c3occc3c3oc(-c4ccccc4)cc(=O)c23)O1	U2OS ROS induce 223.2
COC(=O)c1c(NC(=S)Nc2nc(C)cc(C)n2)sc2c1CCC(C)C2 (stereo unspecified)	none
C=CCn1c(=N)c(C#N)cc2c(=O)n3ccccc3nc21	none
CNS(=O)(=O)c1ccc(Br)cc1I	none
C[C@@H]1CN([C@H](C)CO)C(=O)c2cc(NC(=O)Cc3cn(C)c4ccccc34)ccc2O[C@H]1CN(C)Cc1ccc(-c2ccccc2)cc1	none
C[C@@H]1CCCCO[C@H](CN(C)S(=O)(=O)c2ccc(F)cc2)[C@@H](C)CN([C@H](C)CO)C(=O)c2cc(NS(=O)(=O)c3cccs3)ccc2O1	none
CCOC(=O)c1c(NC(=O)C(C)n2nc(C)c([N+](=O)[O-])c2C)sc(C)c1C (stereo unspecified)	none
Cc1ccc(-c2nnc(SCC(=O)c3cccc([N+](=O)[O-])c3)n2C)cc1	none
O=C(O)c1cc(-c2ccccc2)nc2ccccc12	none
